Results filed as inconclusive are left out. Activity calls are given as the source filed them. Calls follow the shape of the dose curve; as a rule, active = well fitted inhibition curve with a large enough effect; inconclusive = small, poorly fitted or top-dose-only effect; inactive = no such curve, though single readings can be large or run the other way.
system: 6-phosphofructokinase (Trypanosoma brucei); assay: Confirmatory Assay to Find Inhibitors of T. brucei phosphofructokinase: probe SAR; conditions: recombinant T. brucei PFK, ADP-Glo luminescence; series mostly up to 57.5 µM
Text: NIH Molecular Libraries Probe Production Network [MLPCN] NIH Chemical Genomics Center [NCGC] Grant: 1 R03 MH092153-01 PI Name: Malcolm Walkinshaw, University of Edinburgh NCGC Assay Overview: Various species of the protozoan family Trypanosomatidae are responsible for a range of serious human diseases in tropical and subtropical areas of the world. […] Many of the disorders caused by trypanosomatids are fatal if left untreated, but most currently used drugs are inefficient and toxic. […] Oxidative metabolism involving the mitochondrial tricarboxylic acid cycle and oxidative phosphorylation are repressed in these parasites, and recent RNA interference (RNAi) experiments have shown that even partial depletion of certain individual glycolytic enzymes can lead to the death of cultured parasites. One such glycolytic enzyme, phosphofructokinase (PFK), catalyzes the formation of fructose-1,6-bisphosphate (F1,6BP) and ADP from fructose-6-phosphate (F6P) and ATP, and in many metabolic circumstances makes an important contribution to the control of flux through the glycolytic pathway. As a specific glycolytic target, PFK is particularly attractive as it catalyzes the first irreversible step in glycolysis, and structural and kinetic studies have shown very substantial and essential differences from corresponding host enzymes, allowing for the discovery of parasite-selective inhibitors. The goal of this screen is to find small-molecule inhibitors of T. brucei PFK using a biochemical assay that measures PFK activity as a function of ADP production. A luminescence-based assay for T. brucei PFK activity has been developed which uses luciferase to detect production of ADP. Traditional luciferase-based nucleotide detection reagents rely on ATP production as a direct substrate for the luciferase reaction; however, PFK catalyzes the transfer of a phosphate from ATP to F6P, resulting in the net depletion of ATP. To directly measure the ADP product of the PFK reaction, we used the ADP-Glo detection kit (Promega), which utilizes two separate reactions to 1) deplete all remaining uncatalyzed ATP and 2) convert all remaining ADP to ATP, which is then detected through a traditional luciferase-coupled reaction. Compounds were screened as a concentration-titration series that ranged from 57 uM to 0.3 nM.
NCGC Assay Protocol Summary: NCGC Assay Protocol Summary: Substrate buffer was dispensed into white, solid 1536-well plates at 3uL/well in 0.1M triethanolamine (TEA) buffer, pH 8.0, containing final concentrations of 5 mM MgCl2, 0.01% Tween20, 0.5 mM fructose-6-phosphate (F6P) and 0.1mM ATP. Then, 23 nL of compounds or DMSO were delivered to each well using a pin tool. One uL T. brucei PFK (0.1M TEA, 0.01% Tween20, 0.1% bovine serum albumin (BSA) and 1.25nM PFK, final concentrations) was then dispensed, and plates were incubated at room temperature for 45 min. The luminescent detection reagent, ADP-Glo (Promega), was then added in two steps: the first reagent, ADP-Glo (which converts remaining uncatalyzed ATP), was added at 2.5uL/well and incubated for ten minutes at room temperature, and the second component, Kinase Detection reagent (which converts ADP to ATP as a substrate for luciferase-based luminescence), was added immediately after at 5uL/well, followed by one final ten minute room temperature incubation. The plates were measured on a ViewLux plate reader for luminescent signal using a clear filter with a one second exposure. The %Activity was determined from the corrected luminescence values. As no specific T. brucei PFK inhibitors have been identified in the literature, 1x (1.25nM) and 0x PFK enzyme controls (untreated) were included to normalize %Activity of identified inhibitors; 0x enzyme values corresponded to 100%Activity (full inhibition), while 1x PFK enzyme values were used to normalize 0%Activity (no inhibition). Concentration-response curves were fitted to the signals arising from the resulting luminescence. […]

Potency, inactive:
COc1ccc(CC(=O)Nc2ccc(S(=O)(=O)Nc3cc(C)on3)cc2)cc1C
CCOC(=O)c1cccc(NS(=O)(=O)c2ccc(NC(=O)Cc3ccc(Cl)c(Cl)c3)cc2)c1
COc1ccc(CC(=O)Nc2ccc(S(=O)(=O)Nc3cc(C)on3)cc2)cc1OC
Cc1cc(NC(=O)c2csc(NC(=O)Cc3ccc(Cl)c(Cl)c3)n2)no1
Cc1cc(NC(=O)c2ccc(NC(=O)Cc3ccc(Cl)c(Cl)c3)cc2)no1

Potency, active:
CN(C)c1cccc(NS(=O)(=O)c2ccc(NC(=O)Cc3ccc(Cl)c(Cl)c3)cc2)c1 5.8 µM
Cc1cc(NS(=O)(=O)c2ccc(NC(=O)Cc3ccc(Cl)c(F)c3)cc2)no1 0.58 µM
Cc1cc(NS(=O)(=O)c2cccc(NC(=O)Cc3ccc(Cl)c(Cl)c3)c2)no1 16.3 µM
Cc1cc(NS(=O)(=O)c2ccc(NC(=O)Cc3cccc(Cl)c3)cc2)no1 7.3 µM
O=C(Cc1ccc(Cl)c(Cl)c1)Nc1ccc(S(=O)(=O)Nc2ccc(C(=O)O)cc2)cc1 0.163 µM
O=C(Cc1ccc(Cl)c(Cl)c1)Nc1ccc(S(=O)(=O)O)cc1 0.651 µM
Cc1cc(N(C)S(=O)(=O)c2ccc(NC(=O)Cc3ccc(Cl)c(Cl)c3)cc2)no1 2.91 µM
Cc1cc(NS(=O)(=O)c2ccc(NC(=O)Cc3ccc(C)c(C)c3)cc2)no1 18.3 µM
Cc1cc(NS(=O)(=O)c2ccc(NC(=O)Cc3ccc(Cl)c(Cl)c3)cc2)on1 0.206 µM
Cc1cc(NS(=O)(=O)c2ccc(NC(=O)Cc3ccc(Cl)c(Cl)c3)cc2)n(C)n1 1.46 µM
Cc1cc(N[S+](=O)([O-])c2ccc(NC(=O)Cc3ccc(Cl)nc3)cc2)no1 20.6 µM
Cc1cc(NS(=O)(=O)c2ccc(C(=O)NCc3ccc(Cl)c(Cl)c3)cc2)no1 2.91 µM
O=C(Cc1ccc(Cl)c(Cl)c1)Nc1ccc(S(=O)(=O)Nc2ccon2)cc1 0.366 µM
Cc1cc(NS(=O)(=O)c2ccc(N(C)C(=O)Cc3ccc(Cl)c(Cl)c3)cc2)no1 1.63 µM
Cc1cc(NS(=O)(=O)c2ccc(NC(=O)Cc3ccc(Cl)cc3)cc2)no1 1.83 µM
Cc1cc(NS(=O)(=O)c2ccc(NC(=O)Cc3ccc(Cl)c(C(F)(F)F)c3)cc2)no1 0.461 µM
Cc1cc(NS(=O)(=O)c2ccc(NC(=O)Cc3ccc(Cl)c(Cl)c3)cc2)no1 0.41 µM
Cc1cc(NS(=O)(=O)Cc2ccc(NC(=O)Cc3ccc(Cl)c(Cl)c3)cc2)no1 2.59 µM
O=C(Cc1ccc(Cl)c(Cl)c1)Nc1ccc(S(=O)(=O)Nc2cncnc2)cc1 0.819 µM
O=C(Cc1ccc(Cl)c(Cl)c1)Nc1ccc(S(=O)(=O)Nc2cccc(O)c2)cc1 1.46 µM
Cc1cc(NS(=O)(=O)c2ccc(NC(=O)CCc3ccc(Cl)c(Cl)c3)cc2)no1 5.17 µM
Cc1cc(N[S+](=O)([O-])c2ccc3cc(NC(=O)Cc4ccc(Cl)c(Cl)c4)ccc3c2)no1 5.8 µM
O=C(Cc1ccc(Cl)c(Cl)c1)Nc1ccc(S(=O)(=O)Nc2ccn[nH]2)cc1 0.517 µM
Cc1cc(NS(=O)(=O)c2ccc(NCCc3ccc(Cl)c(Cl)c3)cc2)no1 4.61 µM
Cc1cc(NS(=O)(=O)c2ccc(NC(=O)Cc3ccc(Cl)cc3Cl)cc2)no1 4.61 µM
Cc1cc(NS(=O)(=O)c2ccc(NC(=O)Cc3ccc4ccccc4c3)cc2)no1 6.51 µM
O=C(Cc1ccc(Cl)c(Cl)c1)Nc1ccc(S(=O)(=O)Nc2cccc(C(=O)O)c2)cc1 0.259 µM
O=C(Cc1ccc(Cl)c(Cl)c1)Nc1ccc(S(=O)(=O)Nc2ccccc2)cc1 16.3 µM
Cc1cc(NS(=O)(=O)c2ccc(NC(=O)Cc3ccc(C)c(F)c3)cc2)no1 5.8 µM

Reference: PubChem BioAssay AID540360 (National Center for Advancing Translational Sciences (NCATS), 2011)
